Results as given in PubChem BioAssay (Tox21).
Values joined by “and” are separate entries in the source; they are usually repeats but may differ in a detail not shown here. Equal values may be shown once. Inconclusive results are not listed. Where a call stands in place of a potency, no number is given. Some structures have more than one record in an assay (separate samples or runs), and their calls can disagree. Active and inactive are the calls of the source. Unless noted, the call rests on the fitted dose curve.

Experiments:
[1] = Nuclear factor erythroid 2-related factor 2/antioxidant responsive element (Nrf2/ARE) small molecule agonists: qHTS cell viability counter screen in human keratinocytes (AID 1919968; active means well fitted curve in the direction sought with a large enough effect in the repeat runs; an effect the other way counts as inactive or inconclusive; further: nearly all actives have a fitted effect of over 55% in size; further: potency means the concentration at half of the fitted maximal effect)
Outline: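 Viability counter-screen: KeratinoSens reporter cells, DMSO-delivered compounds, 23 h at 37 C, CellTiter-Fluor fluorescence.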

[2] = Nuclear factor erythroid 2-related factor 2/antioxidant responsive element (Nrf2/ARE) small molecule agonists: luciferase reporter gene qHTS assay in human keratinocytes (AID 1919969); further: nearly all actives have a fitted effect of over 35% in size
[3] = target: Gonadotropin-releasing hormone receptor (Homo sapiens) (UniProt P30968); assay: Human gonadotropin-releasing hormone receptor (GnRHR) small molecule agonists, calcium flux assay in GnRHR-HEK293 cells (AID 1920063); further: nearly all actives have a fitted effect of over 35% in size
Sequence of Gonadotropin-releasing hormone receptor (Homo sapiens) (P30968 whole entry, looked up): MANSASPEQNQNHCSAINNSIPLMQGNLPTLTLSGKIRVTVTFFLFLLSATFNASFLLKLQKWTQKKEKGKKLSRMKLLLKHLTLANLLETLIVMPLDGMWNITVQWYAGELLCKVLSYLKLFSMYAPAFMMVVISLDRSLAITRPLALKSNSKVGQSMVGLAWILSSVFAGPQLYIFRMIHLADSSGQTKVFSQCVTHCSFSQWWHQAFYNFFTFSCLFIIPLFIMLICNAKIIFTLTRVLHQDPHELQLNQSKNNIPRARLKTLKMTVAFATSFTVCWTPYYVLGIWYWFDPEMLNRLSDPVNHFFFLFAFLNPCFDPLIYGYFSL
Outline: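 Tox21-format agonist screen using human GnRHR-expressing HEK293 cells and a fluorescent calcium dye; kinetic 3-min fluorescence reading after compound addition, 15-point concentration series run in triplicate.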

[4] = target: KiSS-1 receptor (Homo sapiens) (UniProt Q969F8); assay: Human kisspeptin (KISS1R) small molecule agonists, calcium flux assay in KISS1R-HEK293 cells (AID 1920064; active means well fitted curve in the direction sought with a large enough effect in the repeat runs; an effect the other way counts as inactive or inconclusive)
Sequence of KiSS-1 receptor (Homo sapiens) (Q969F8 whole entry, looked up): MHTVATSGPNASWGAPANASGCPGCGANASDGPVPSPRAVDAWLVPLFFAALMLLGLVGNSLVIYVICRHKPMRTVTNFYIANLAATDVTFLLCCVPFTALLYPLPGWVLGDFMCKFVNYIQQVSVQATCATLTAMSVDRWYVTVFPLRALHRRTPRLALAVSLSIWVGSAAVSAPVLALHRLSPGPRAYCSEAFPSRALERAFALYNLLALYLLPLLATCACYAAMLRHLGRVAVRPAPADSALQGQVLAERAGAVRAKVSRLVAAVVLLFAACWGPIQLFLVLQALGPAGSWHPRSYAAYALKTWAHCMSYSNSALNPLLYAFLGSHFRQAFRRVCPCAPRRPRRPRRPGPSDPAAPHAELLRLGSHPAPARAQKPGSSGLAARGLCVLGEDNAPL
Outline: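 Intracellular calcium mobilization in KISS1R-HEK293 cells was recorded by fluorescence (Ex/Em 480/540) for 3 min following compound addition to cells pre-loaded 1 h with calcium dye.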

[5] = G protein-coupled receptor (GPCR) small molecule agonists, calcium flux assay: HEK293 wild type cell line counter screen (AID 1920065)
Outline: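 In this agonist-mode screen, ATP is the positive control and DMSO the vehicle. Cells grow 18 h before a 1 h dye incubation at 37 C; signal is taken at Ex/Em 480/540 over 3 min.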

[6] = p53 small molecule agonists, cell-based qHTS assay with human liver microsomes (AID 1963577)
Outline: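 p53RE-bla reporter cells were pre-incubated 5 h at 37 C, then treated with compounds plus human liver microsomes (0.5 mg/mL final) and NADPH (0.5 mg/mL final) for 16 h at 37 C. Beta-lactamase activity was read by LiveBLAzer fluorescence after 2 h at room temperature.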

[7] = p53 small molecule agonists, cell-based qHTS assay with rat liver microsomes (AID 1963578)
Outline: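 p53RE-bla cells were exposed to compounds together with rat liver microsomes (0.5 mg/mL final) and NADPH (0.5 mg/mL final) for 16 h at 37 C, then read by LiveBLAzer beta-lactamase fluorescence after 2 h at room temperature.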

[8] = p53 small molecule agonists, cell-based qHTS assay with human liver microsomes: qHTS cell viability counter screen (AID 1963579); further: nearly all actives have a fitted effect of over 45% in size; further: potency means the concentration at half of the fitted maximal effect
Outline: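 p53RE-bla cells (4,000/well) were pre-incubated 5 h at 37 C, then given compounds in DMSO plus human liver microsomes (0.5 mg/mL final) and NADPH (0.5 mg/mL final) for 16 h at 37 C. Viability was read by CellTiter-Glo luminescence.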

[9] = p53 small molecule agonists, cell-based qHTS assay with rat liver microsomes: qHTS cell viability counter screen (AID 1963580); further: nearly all actives have a fitted effect of over 45% in size; further: potency means the concentration at half of the fitted maximal effect
Outline: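 Intracellular ATP, by CellTiter-Glo luminescence, defines viability. HCT-116 p53RE-bla cells, 4,000 per well, were compound-treated in the presence of rat liver microsomes and NADPH for 16 h at 37 C.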

[10] = p53 small molecule agonists, cell-based qHTS assay: qHTS cell viability counter screen (AID 1963581); further: nearly all actives have a fitted effect of over 45% in size
Outline: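 Compounds are pinned onto HCT-116 p53RE-bla cells and left 16 h at 37 C. Following the reporter FRET read, ATP is quantified by CellTiter-Glo luminescence after 30 min at room temperature.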

[11] = p53 small molecule agonists, cell-based qHTS assay (AID 1963582; active means well fitted activation curve with a large enough effect in the signal ratio in the repeat runs, not every such curve was filed as active; the % refers to the signal ratio)
Outline: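 Agonist activity was scored from beta-lactamase FRET fluorescence in p53RE-bla cells treated 16 h at 37 C with compounds in DMSO, substrate incubation being 2 h at room temperature.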

[12] = target: 5-hydroxytryptamine receptor 2A (Homo sapiens) (UniProt P28223); assay: 5-hydroxytryptamine receptor 2A (HTR2A) small molecule antagonists, cell-based qHTS assay (AID 1963586); further: nearly all actives have a fitted effect of over 45% in size; further: potency means the concentration at half of the fitted maximal effect
Sequence of 5-hydroxytryptamine receptor 2A (Homo sapiens) (P28223 whole entry, looked up): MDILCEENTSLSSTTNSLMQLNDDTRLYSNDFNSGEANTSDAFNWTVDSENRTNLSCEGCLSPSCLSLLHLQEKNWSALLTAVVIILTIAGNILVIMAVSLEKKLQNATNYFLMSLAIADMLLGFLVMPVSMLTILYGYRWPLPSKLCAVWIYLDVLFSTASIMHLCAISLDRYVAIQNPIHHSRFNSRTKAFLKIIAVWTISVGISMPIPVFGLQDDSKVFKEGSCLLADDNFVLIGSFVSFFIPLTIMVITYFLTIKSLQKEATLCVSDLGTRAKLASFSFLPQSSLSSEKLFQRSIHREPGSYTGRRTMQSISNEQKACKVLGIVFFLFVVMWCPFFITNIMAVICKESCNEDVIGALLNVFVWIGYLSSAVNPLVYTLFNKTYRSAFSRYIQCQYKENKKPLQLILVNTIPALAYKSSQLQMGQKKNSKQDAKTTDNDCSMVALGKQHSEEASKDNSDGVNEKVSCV
Outline: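 Antagonist-mode intracellular calcium assay: DOI (4 nM) added after 5 min compound pre-incubation at room temperature to dye-loaded HTR2A-CHO cells. Fluorescence followed for 3 min, sampled every second.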

[13] = target: 5-hydroxytryptamine receptor 2A (Homo sapiens) (UniProt P28223); assay: 5-hydroxytryptamine receptor 2A (HTR2A) small molecule agonists, cell-based qHTS assay (AID 1963587); further: nearly all actives have a fitted effect of over 30% in size; further: potency means the concentration at half of the fitted maximal effect
Outline: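 Kinetic calcium-flux fluorescence (2 min, 1 sec intervals) after compound addition in agonist mode. HTR2A-CHO cells were cultured 18 h, then dye-loaded 1 h at 37 C.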

[14] = target: Muscarinic acetylcholine receptor M1 (Homo sapiens) (UniProt P11229); assay: Cholinergic receptor muscarinic 1 (CHRM1) small molecule antagonists, cell-based qHTS assay (AID 1963588); further: nearly all actives have a fitted effect of over 40% in size; further: potency means the concentration at half of the fitted maximal effect
Sequence of Muscarinic acetylcholine receptor M1 (Homo sapiens) (P11229 whole entry, looked up): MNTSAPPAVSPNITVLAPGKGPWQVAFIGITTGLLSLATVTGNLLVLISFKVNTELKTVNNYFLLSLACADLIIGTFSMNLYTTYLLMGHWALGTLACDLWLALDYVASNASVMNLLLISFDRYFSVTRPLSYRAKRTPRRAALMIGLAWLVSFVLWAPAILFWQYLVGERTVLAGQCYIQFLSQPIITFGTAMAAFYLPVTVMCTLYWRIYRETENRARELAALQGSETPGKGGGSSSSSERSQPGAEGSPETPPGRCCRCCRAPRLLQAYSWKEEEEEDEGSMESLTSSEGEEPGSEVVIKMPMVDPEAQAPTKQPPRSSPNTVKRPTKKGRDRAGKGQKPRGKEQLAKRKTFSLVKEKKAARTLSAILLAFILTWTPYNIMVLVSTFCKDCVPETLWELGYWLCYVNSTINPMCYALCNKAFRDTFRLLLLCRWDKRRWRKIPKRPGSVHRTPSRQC
Outline: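 CHRM1-CHO calcium-flux assay, antagonist mode. Cells were seeded 18 h, dye-loaded 1 h at 37 C and given compound for 5 min at RT, then acetylcholine was added at 50nM. FDSS fluorescence was read 3 min; 15 concentrations, three runs.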

[15] = target: Muscarinic acetylcholine receptor M1 (Homo sapiens) (UniProt P11229); assay: Cholinergic receptor muscarinic 1 (CHRM1) small molecule agonists, cell-based qHTS assay (AID 1963589); further: nearly all actives have a fitted effect of over 35% in size
Outline: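 Stable CHRM1-CHO cells (human receptor) were incubated 18 h, dye-loaded for 1 h at 37 C and exposed to test compounds for agonist activity, with calcium-dependent fluorescence followed kinetically.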

[16] = cAMP Responsive Elements (CRE) small molecule agonists, cell-based qHTS assay (AID 1963590)
Outline: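 FRET-based beta-lactamase readout (LiveBLAzer B/G, 2 h RT) quantified CRE activation in HEK 293T CRE-bla cells after 3 h treatment with DMSO-dissolved compounds.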

[17] = cAMP Responsive Elements (CRE) small molecule antagonists, cell-based qHTS assay (AID 1963591; active means well fitted inhibition curve with a large enough effect in the signal ratio in the repeat runs, not every such curve was filed as active; the % refers to the signal ratio)
Outline: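 qHTS in CRE-bla HEK 293T cells: compound in DMSO, then 0.25 uM NKH477 (final), 3 h at 37 °C/5% CO2; beta-lactamase FRET read-out after 2 h substrate incubation.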

[18] = target: Beta-2 adrenergic receptor (Homo sapiens) (UniProt P07550); assay: Adrenergic beta2 receptor (ADRB2) small molecule antagonists, cell-based qHTS assay (AID 1963592); further: series mostly up to about 92 µM; nearly all actives have a fitted effect of over 50% in size
Sequence of Beta-2 adrenergic receptor (Homo sapiens) (P07550 whole entry, looked up): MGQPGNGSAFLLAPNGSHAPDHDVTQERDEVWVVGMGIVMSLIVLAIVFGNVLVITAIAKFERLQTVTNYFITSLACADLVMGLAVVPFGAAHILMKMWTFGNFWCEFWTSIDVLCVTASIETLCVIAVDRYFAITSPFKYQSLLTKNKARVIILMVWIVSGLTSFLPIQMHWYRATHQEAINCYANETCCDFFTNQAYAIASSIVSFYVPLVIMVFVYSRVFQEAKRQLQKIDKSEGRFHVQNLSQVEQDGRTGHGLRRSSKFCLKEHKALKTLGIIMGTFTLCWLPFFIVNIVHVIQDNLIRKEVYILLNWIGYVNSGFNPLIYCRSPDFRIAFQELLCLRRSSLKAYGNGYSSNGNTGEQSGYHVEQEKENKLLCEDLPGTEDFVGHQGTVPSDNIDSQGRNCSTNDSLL
Outline: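 Cells (CHO, stable ADRB2 overexpression) incubated 18-20hr at 37C; compounds added from DMSO; agonist mix (1nM isoproterenol, 100uM IBMX, 25uM Ro-20-1724) added; 0.5hr RT; d2-cAMP and anti-cAMP-cryptate added; 1hr RT; 665/615 nm read.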

[19] = target: D(2) dopamine receptor (Homo sapiens) (UniProt P14416); assay: Dopamine D2 receptor (DRD2) small molecule antagonists, cell-based qHTS assay (AID 1963595; active means well fitted inhibition curve with a large enough effect in the signal ratio in the repeat runs, with a control signal flat; the % refers to the signal ratio)
Sequence of D(2) dopamine receptor (Homo sapiens) (P14416 whole entry, looked up): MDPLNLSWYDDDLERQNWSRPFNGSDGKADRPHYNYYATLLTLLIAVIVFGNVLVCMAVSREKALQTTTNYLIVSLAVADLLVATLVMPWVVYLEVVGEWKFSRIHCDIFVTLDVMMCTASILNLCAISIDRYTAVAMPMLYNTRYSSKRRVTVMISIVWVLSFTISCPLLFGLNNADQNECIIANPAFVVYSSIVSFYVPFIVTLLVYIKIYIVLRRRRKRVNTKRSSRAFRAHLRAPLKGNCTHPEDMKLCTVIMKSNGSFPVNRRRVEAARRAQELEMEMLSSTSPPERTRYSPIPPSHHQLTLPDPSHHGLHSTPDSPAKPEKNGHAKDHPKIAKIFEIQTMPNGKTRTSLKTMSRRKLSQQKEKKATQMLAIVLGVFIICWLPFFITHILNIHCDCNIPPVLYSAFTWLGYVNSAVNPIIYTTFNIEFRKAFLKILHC
Outline: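 Antagonist mode in DRD2-HEK293 cells: after compound addition with 0.1 mM Ro20-1724, cells received quinpirole (12 nM) and NKH477 (200 nM) for 30 min at room temperature; HTRF cAMP read after 1 h detection.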

[20] = target: D(2) dopamine receptor (Homo sapiens) (UniProt P14416); assay: Dopamine D2 receptor (DRD2) small molecule agonists, cell-based qHTS assay (AID 1963594); further: nearly all actives have a fitted effect of over 35% in size
Outline: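 cAMP accumulation in DRD2-HEK293 cells measured by HTRF after 1 h detection; compounds added 10 min before NKH477 (200nM […]) forskolin-analogue stimulation, 30 min at room temperature, with Ro20-1724 present at 0.1 mM final.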

Compound | Potency [1] | Potency [2] | Potency [3] | Potency [4] | Potency [5] | Potency [6] | Potency [7] | Potency [8] | Potency [9] | Potency [10] | Potency [11] | Potency [12] | Potency [13] | Potency [14] | Potency [15] | Potency [16] | Potency [17] | Potency [18] | Potency [19] | Potency [20]
Cc1cccc(O)c1 | inactive | inactive | inactive | inactive | inactive | inactive | inactive | inactive | inactive | inactive | inactive | inactive | inactive | inactive | inactive | inactive | inactive | inactive | inactive | 
c1ccc2[nH]cnc2c1 | inactive | inactive | inactive | inactive | inactive | inactive | inactive | inactive | inactive | inactive | inactive | inactive | inactive | inactive |  | inactive | inactive | inactive | inactive | inactive
CCCCCCCCCCCCCC[N+](C)(C)Cc1ccccc1 | 24.7 µM (active) and 13.3 µM (active) and 12.6 mM (active) | inactive | inactive | inactive | inactive | inactive | inactive | inactive and 17.8 mM (active) | 46.5 µM (active) and inactive | inactive | inactive | 1.2 µM (active) and 4.1 µM (active) and inactive | inactive and 20 mM (active) | 2.7 µM (active) and 631 µM (active) | inactive |  | inactive |  |  | 
CCOC(=O)CC(=O)OCC | inactive | inactive | inactive | inactive | inactive | inactive | inactive | inactive | inactive | inactive | inactive | inactive | inactive | inactive | inactive | inactive | inactive | inactive | inactive | inactive
NCCNc1cccc2ccccc12 | 54.4 µM (active) and inactive | inactive | inactive | inactive | inactive | inactive | inactive | inactive | inactive | inactive | inactive | 2.9 nM (active) | 389 nM (active) and 1.2 nM (active) and 19 nM (active) | inactive | inactive | inactive | inactive |  | inactive | inactive
O=C(O)c1cccc([N+](=O)[O-])c1 | inactive | inactive | inactive | inactive | inactive | inactive | inactive | inactive | inactive | inactive | inactive | inactive | inactive | inactive | inactive |  | inactive | inactive | inactive | inactive
O=C(O)c1ccc(S(=O)(=O)N(Cl)Cl)cc1 | inactive | inactive | inactive | inactive | inactive | inactive | inactive | inactive | inactive | inactive | inactive | inactive | inactive | inactive | inactive | inactive | inactive |  |  | inactive
Cc1ccc(S(=O)(=O)N=C=O)cc1 | inactive | inactive | inactive | inactive | inactive | inactive | inactive | inactive | inactive | inactive | inactive | inactive | inactive | inactive | inactive | inactive | inactive | inactive | inactive | inactive
